Pf growth 96h = inhibits malaria parasite growth, 96 h. P. falciparum luciferase reporter growth, 96 h. Potency, µM (top dose mostly 28.7 µM), for inactives: at the highest dose activity change, negative = inhibition, hits mostly inhibitors. 320,000 compounds, 6.9% hits; note: potency is the fitted concentration of half-maximal effect; % is set by controls: 0 for no effect and ±100 for the full control effect
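Compounds incubated with erythrocytes infected by luciferase-expressing P. falciparum (2% hematocrit, 0.05% parasitemia final) for 96 hours, 37 C in 5% CO2. Growth inhibition scored as decreased luciferase luminescence.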
Shiga inhibitor = Shiga toxin inhibition. 290,000 compounds, 9.2% hits. Vero cells, Shiga toxin protein synthesis inhibition reporter. inhibition, % at 38.7 µM. AID 2315; in the data active = inhibition mostly above about 28%, no sharp cut-off; inactive = mostly below about 43%; note: 0% is about no effect
NS1 function inh = influenza NS1 inhibition; Potency, µM (highest dose often 46.1 µM), for the others: at the top dose activity, positive = more growth; AID 2326; 270,000 compounds, 0.4% hits; calls by dose curve; note: potency is the fitted concentration of half-maximal effect; actives are rising curves; nearly all actives have a fitted effect of over 50% in size
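In this qHTS, NS1 from influenza A is expressed in budding yeast, where it slows growth. Cells are switched from glucose to 2% galactose medium (pH 6.0, -URA), treated with compound, and growth recovery is read at OD600.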
Pf growth 48h = P. falciparum growth inhibition at 48 hours (one generation); P. falciparum luciferase growth in erythrocytes, 48 h; Potency, µM (titrated, usually from 28.7 µM), without a hit: top-dose activity change, negative = inhibition, hits mostly inhibitors; 310,000 compounds, 5.9% hits; AID 504832; note: potency is the fitted concentration of half-maximal effect; % is set by controls: 0 for no effect and ±100 for the full control effect
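Cell-based growth assay: transgenic P. falciparum expressing firefly luciferase, cultured in red cells within RPMI 1640 containing 0.5% w/v Albumax, 24 mM bicarbonate and gentamycin. A drop in luciferase activity indicates inhibition.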
CHX counter = counter-screen hit for Shiga toxin inhibitors, cycloheximide; cell reporter, cycloheximide protein synthesis inhibition counterscreen; max response, %; 300,000 compounds, 12% hits; AID 2314; in the data active = max response mostly above about 13%, no sharp cut-off; inactive = mostly below about 14%; note: read at 38.3 µM for the half of the compounds with a filed dose; 0% is about no effect
Starred values were filed as active, the others as inactive; [ ] = dose if it differs, or a comment. In the library only some 21% were active in any assay of this set; here they are far more common. Unless noted, calls come from the whole dose curve; as a rule, active = well fitted inhibition curve with a large enough effect; inconclusive = small, poorly fitted or top-dose-only effect, or another doubt; inactive = no such curve, though single readings can be large or run the other way.

For Cc1ccccc1CC1(CO)CCCN(Cc2ccn[nH]2)C1 (configuration not stated) the results were Pf growth 96h 11.7µM*, Shiga inhibitor -14.4, NS1 function inh -1.7%, Pf growth 48h 2.4% and CHX counter 1.8.
CCOC(=O)C1CC(c2ccccc2)=NNC1=O (configuration not stated) was read as Pf growth 96h 13.7%, Shiga inhibitor -4.0, NS1 function inh 2.6%, Pf growth 48h 13.4% and CHX counter 1.1.
Screening CCCc1cc(=O)[nH]c(SCC(=O)N2CCN(S(=O)(=O)c3ccc(C)cc3)C2)n1 returned Pf growth 96h 13.1µM*, Shiga inhibitor -13.2, NS1 function inh inconclusive and CHX counter -7.5.
For COc1ccc(C(=O)C[n+]2cccc(C)c2C)cc1[N+](=O)[O-] the results were Pf growth 96h 6.2%, Shiga inhibitor 2.4, NS1 function inh -3.1%, Pf growth 48h 7.38µM* and CHX counter 4.9.
`Nc1nc(CN2CCC(Cc3ccccc3)CC2)nc(Nc2ccccc2)n1` gave Pf growth 96h 7.38µM*, Shiga inhibitor 4.7, NS1 function inh 10.7% and CHX counter -2.1.
Screening COC(=O)N/N=C/c1c[nH]c2ccccc12 returned Pf growth 96h 44.3%, Shiga inhibitor 10.2, NS1 function inh 4.5%, Pf growth 48h 33.2% and CHX counter 0.6.
Screening O=C(N/N=C/c1ccc(Cl)s1)C(O)c1ccccc1 (configuration not stated) returned Pf growth 96h inconclusive, Shiga inhibitor 15.6, NS1 function inh 2.2%, Pf growth 48h 15.0% and CHX counter 6.6.
Screening CC(C)CNC(=O)c1ccc(Cl)c(NC(=O)COc2ccccc2)c1 returned Pf growth 96h inconclusive, Shiga inhibitor -1.1, NS1 function inh 0.1%, Pf growth 48h -9.0% and CHX counter -1.5.
Screening CCCCn1c(SCc2nc(N)nc(Nc3ccccc3C)n2)nc2ccccc2c1=O returned Pf growth 96h inconclusive, Shiga inhibitor -17.9, NS1 function inh 28.2% and CHX counter -5.7.
For N#Cc1c(NC(=O)c2nc3ncccn3n2)sc2c1CCCCC2 the results were Pf growth 96h 13.4%, Shiga inhibitor 58.4*, NS1 function inh -3.6%, Pf growth 48h 78.6% and CHX counter 30.3*.
For CCCCOc1ccc(-c2nc(=S)[nH][nH]2)cc1 the results were Pf growth 96h 11.7µM*, Shiga inhibitor -3.0, NS1 function inh 0.9% and CHX counter -2.4.
Screening O=C(COc1ccc(Cl)cc1Cl)N(Cc1ccco1)C1CCS(=O)(=O)C1 (configuration not stated) returned Pf growth 96h inconclusive, Shiga inhibitor 4.0, NS1 function inh 2.0%, Pf growth 48h 2.7% and CHX counter -2.9.
`CC(C)CN(C(=O)COC(=O)C12CC3CC(CC(C3)C1)C2)c1c(N)n(Cc2ccccc2)c(=O)[nH]c1=O` gave Pf growth 96h 0.131µM* and Pf growth 48h 1.17µM*.
For CCCOc1ccccc1/C=C(\C#N)C(=O)Nc1cccc(C)n1 the results were Pf growth 96h inconclusive, Shiga inhibitor 28.6*, NS1 function inh -8.0%, Pf growth 48h -6.8% and CHX counter 13.9*.
O=C(O)c1cc(O)ccc1NC(=O)C(c1ccccc1)c1ccccc1 was read as Pf growth 96h inconclusive, Shiga inhibitor 7.8, NS1 function inh 19.9%, Pf growth 48h -4.7% and CHX counter 1.0.
For CCOC(=O)C1=C(C)NC(=O)NC1c1cn(-c2ccccc2)nc1-c1cccs1 (configuration not stated) the results were Pf growth 96h inconclusive, Shiga inhibitor -9.6, NS1 function inh -59.1%, Pf growth 48h inconclusive and CHX counter -1.0.
`C/C(=N\Nc1nc2c(s1)CCCC2)c1ccc(Cl)cc1` gave Pf growth 96h inconclusive, Shiga inhibitor 116.5*, NS1 function inh -55.0%, Pf growth 48h inconclusive and CHX counter 82.7*.
`O=c1c2ccccc2nc(-c2ccco2)n1/N=C/c1ccco1` gave Shiga inhibitor 54.9, NS1 function inh -11.6%, Pf growth 48h 50.9% and CHX counter 16.2*.
C/C=C\C=C\C(=O)N1CC2(CC(c3cccc(NC(=O)COc4ccc(Cl)cc4)c3)=NO2)C[C@H]1C(N)=O (some centres not stated) was read as Pf growth 96h 10.4µM*, Shiga inhibitor 1.9, NS1 function inh 4.6%, Pf growth 48h 13.1µM* and CHX counter -5.8.
Screening COc1ccc(-c2nc(CN3CCN(C(=O)c4ccco4)CC3)c(C)o2)c(OC)c1C returned Pf growth 96h 53.0%, Shiga inhibitor 13.3, NS1 function inh -2.3%, Pf growth 48h 7.38µM* and CHX counter -2.0.
`Cc1cc(C)nc(SCC(=O)Nc2ccc(Br)cn2)n1` gave Pf growth 96h -34.4%, Shiga inhibitor -12.8, NS1 function inh -1.3%, Pf growth 48h 13.4% and CHX counter -2.2.
For Cc1ccc(Cl)cc1NC(=O)CNC(=O)N1CC(=O)Nc2ccccc21 the results were Pf growth 96h 2.3%, Shiga inhibitor 5.9, NS1 function inh -6.9%, Pf growth 48h 2.7% and CHX counter -5.4.
Screening Fc1ccc(CSc2ccc(-c3ccco3)nn2)cc1 returned Pf growth 96h 52.9%, Shiga inhibitor 33.0*, NS1 function inh 7.1%, Pf growth 48h 198.6% and CHX counter 18.5*.
`CCOC(=O)c1nn(-c2ccc(C)cc2)c(=O)cc1OCC(=O)Nc1ccc(OC)cc1` gave Pf growth 96h 26.3% and Pf growth 48h -8.9%.
For O=C(Nc1nc(-c2cccc3ccccc23)cs1)c1ccc2c(c1)S(=O)(=O)c1ccccc1C2=O the results were Pf growth 96h 30.0%, Shiga inhibitor 61.9*, NS1 function inh 1.4%, Pf growth 48h 66.2% and CHX counter 21.4*.
For COc1ccc(CNC(=O)CC(C)S(=O)(=O)c2ccc3c(c2)NC(=O)CO3)cc1 (configuration not stated) the results were Pf growth 96h inconclusive, Shiga inhibitor -14.5, NS1 function inh -5.8%, Pf growth 48h -11.2% and CHX counter -2.5.
For Cc1cc(C)c(S(=O)(=O)n2ccc(-c3ccc(OCCN(C)c4ccccn4)cc3)n2)c(C)c1 the results were Pf growth 96h 7.38µM*, Shiga inhibitor -3.4, NS1 function inh 26.2%, Pf growth 48h 1.85µM* and CHX counter 0.4.
`Cc1ccc(C(=O)/C=C/c2ccc(-c3ccc(C)cc3)o2)cc1` gave Pf growth 96h inconclusive, Shiga inhibitor 13.2, NS1 function inh -0.2%, Pf growth 48h 38.8% and CHX counter 14.8.
For Cc1cc(C)cc(NC(=S)Nc2cccc3ccccc23)c1 the results were Pf growth 96h 45.5%, Shiga inhibitor -14.8, NS1 function inh -4.3%, Pf growth 48h 55.6% and CHX counter -2.4.
Screening COc1ccc(CNC(=O)C[C@H]2C(=O)N(Cc3ccc(OC)cc3)C[C@@H]2Cc2ccccc2)cc1 returned Pf growth 96h inconclusive, Shiga inhibitor -5.5, NS1 function inh -30.2%, Pf growth 48h inconclusive and CHX counter 1.0.
Screening O=C(Nc1cc2c(cc1Br)OCCCO2)c1ccccc1 returned Pf growth 96h 88.2%, Shiga inhibitor 123.2*, NS1 function inh 2.5%, Pf growth 48h 118.6% and CHX counter 78.3*.
O=C(N/N=C/C=C/c1ccc([N+](=O)[O-])cc1)c1cccs1 was read as Pf growth 96h 75.4%, Shiga inhibitor 56.7, NS1 function inh -11.5%, Pf growth 48h -15.0% and CHX counter 14.8.
Screening COc1cc2nc(N3CCN(c4cc(C)ccc4C)CC3)nc(N)c2cc1OC returned Pf growth 96h 0.0%, Shiga inhibitor -21.2, NS1 function inh 0.6%, Pf growth 48h 1.85µM* and CHX counter -15.0.
